Assay outcomes from PubChem BioAssay.
IMPase cell inh = qHTS Assay for Identifying the Cell-Membrane Permeable IMPase Inhibitors. Inositol monophosphatase 1 (Rattus norvegicus), P97697. CHO-M1 cells, IP1 accumulation, HTRF TR-FRET ratio. inhibition (IP1 accumulation), % at 46.1 µM. 120,000 tested, under 10 active; active means well fitted curve in the direction sought with a large enough effect in the signal ratio, not every such curve was filed as active; inconclusive means small, poorly fitted or top-dose-only effect, or a change in a side signal; inactive means no such curve, though single readings can be large or run the other way; the % refers to the signal ratio;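 further: cells stimulated with carbachol in lithium chloride buffer; plate controls were DMSO basal wells for no effect and reference inhibitor wells for full effect; higher means more IMPase inhibition seen as more IP1 and lower FRET ratio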
Target sequence (P97697 whole entry, looked up): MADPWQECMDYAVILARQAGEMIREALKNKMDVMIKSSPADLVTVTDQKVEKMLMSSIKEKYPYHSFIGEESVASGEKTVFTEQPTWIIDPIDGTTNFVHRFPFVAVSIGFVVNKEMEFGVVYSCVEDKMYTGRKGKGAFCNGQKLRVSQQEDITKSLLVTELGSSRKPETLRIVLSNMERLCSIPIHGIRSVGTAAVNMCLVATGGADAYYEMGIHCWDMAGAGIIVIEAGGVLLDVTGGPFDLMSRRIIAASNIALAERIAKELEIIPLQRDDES
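Elevated IP1 in lysates lowers TR-FRET signal (665/620 ratio and 620 channel reported). Cells were CHO-M1, given carbachol (50 uM as added) plus 50mM LiCl, pH 7.4, 30 min, 37C; compounds titrated up to 46 uM; AC50 by Hill equation.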
ALOX12 inhib = qHTS Assay for Inhibitors of 12-hLO (12-human lipoxygenase). Polyunsaturated fatty acid lipoxygenase ALOX12 (Homo sapiens), P18054. purified 12-hLO, xylenol orange hydroperoxide absorbance. Potency, µM (highest dose often 57.1 µM), without a hit: at the highest dose activity change, negative = inhibition, actives largely listed as inhibitors. actives 0.12% (n = 150,000); further: potency means the concentration at half of the fitted maximal effect; nearly all actives have a fitted effect of over 55% in size
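150 nM 12hLO, 25 mM Hepes pH 7.0 + 0.01% Triton X-100; cpd preinc 15 min RT; 40 uM arachidonic acid, 30 min RT; Fe-XO 30 min; A573/A405 ratio as read-out.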
ALOX15B inhib = qHTS Assay for Inhibitors of 15-hLO-2 (15-human lipoxygenase 2). actives 0.56% (n = 110,000). purified 15hLO-2, xylenol orange hydroperoxide absorbance. Potency, µM (titrated, usually from 57.1 µM), for inactives: at the top dose activity change, negative = inhibition, most hits filed as inhibitors. Polyunsaturated fatty acid lipoxygenase ALOX15B (Homo sapiens), O15296; further: potency means the concentration at half of the fitted maximal effect; nearly all actives have a fitted effect of over 60% in size
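Read-out: hydroperoxide product oxidises ferrous iron, measured as xylenol orange complex via the 573-to-405 nm absorbance ratio after 30 min. Reaction: 50 nM enzyme, 15 min compound preincubation, 45 uM arachidonic acid, 90 min RT, Hepes pH 7.5 with Triton X-100.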
PNC inhibitor = High Content Assay for Compounds that inhibit the Assembly of the Perinucleolar Compartment | PC3M PTB-GFP, PNC prevalence imaging, 16 h; active compounds read low | activity change (PNC), negative = inhibition, % at 10 µM | actives 3.1% (n = 140,000);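 active means readout at or below -70, meaning at least 70% loss of cells showing the perinucleolar compartment, a nuclear body marking cancer cells; inconclusive means readout between -30 and a set limit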;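 further: plate controls were DMSO wells for no effect and camptothecin positive control wells for full effect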
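Read-out is percentage of cells bearing a perinucleolar compartment, from automated 20x imaging of fixed, Hoechst-stained PC3M PTB-GFP cells. Cells were seeded 4 h, then exposed 16 h to compound (23 nl of library stock) in duplicate plates.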
HPGD inh = qHTS Assay for Inhibitors of HPGD (15-Hydroxyprostaglandin Dehydrogenase); 15-hydroxyprostaglandin dehydrogenase [NAD(+)] (Homo sapiens), P15428; purified HPGD, NADH fluorescence kinetic, PGE2 substrate; Potency, µM, inactives show at the highest dose activity change, negative = inhibition, usual class: inhibitors; actives 4.3% (n = 150,000); AID 894, 2007; active means well fitted inhibition curve with a large enough effect, not every such curve was filed as active; inconclusive means small, poorly fitted or top-dose-only effect, or another doubt; inactive means no such curve, though single readings can be large or run the other way; further: potency means the concentration at half of the fitted maximal effect
Target sequence (P15428 whole entry, looked up): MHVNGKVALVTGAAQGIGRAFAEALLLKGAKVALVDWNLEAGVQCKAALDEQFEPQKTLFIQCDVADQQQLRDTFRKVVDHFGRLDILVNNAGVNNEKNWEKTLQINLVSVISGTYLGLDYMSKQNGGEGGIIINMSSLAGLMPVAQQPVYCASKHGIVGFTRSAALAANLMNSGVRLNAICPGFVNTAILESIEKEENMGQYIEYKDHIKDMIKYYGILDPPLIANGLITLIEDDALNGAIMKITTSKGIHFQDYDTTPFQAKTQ
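NADH formation kinetics: reaction with 30 uM PGE2 and 1 mM NAD+ (final), 20 nM enzyme, Tris-HCl pH 8 with Tween 20, after 15 min compound preincubation at room temperature. Fluorescence change, last versus first of five reads.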
IMPase Li cell = qHTS Assay for Identifying the Cell-Membrane Permeable IMPase Inhibitors: Potentiation with Lithium | CHO-M1 cells, IP1 TR-FRET (IP-One), carbachol + lithium | actives 0.35% (n = 210,000) | Potency, µM (top dose mostly 59.4 µM), for the others: at the top dose activity, negative = IMPase inhibition, usual class: inhibitors | AID 1457, 2008;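 further: IP1 builds up when IMPase is blocked and the TR-FRET signal falls; potency means the concentration at half of the fitted maximal effect; plate controls were basal vehicle for no effect and high inhibitor control for full effect; nearly all actives have a fitted effect of over 50% in size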
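IP1 accumulation measured by competitive TR-FRET in lysed CHO-M1 cells after 30 min compound exposure at 37C, with a small lithium addition to potentiate weak responses. Hill-equation AC50 from ratio and donor-channel data.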
Starred values were filed as active, the others as inactive; ? = inconclusive; . = no result shown; [ ] = remark or other dose. The list is not random: actives were taken first. Their share in the collection is about 5.3%. Unless noted, the call rests on the fitted dose curve; in most records, active means well fitted curve in the direction sought with a large enough effect; inconclusive means small, poorly fitted or top-dose-only effect, or another doubt; inactive means no such curve, though single readings can be large; an effect the other way counts as inactive or inconclusive. Unless noted, on the % scale 0 is the no-effect control and ±100 the full control effect.

SMILES	IMPase cell inh	ALOX12 inhib	ALOX15B inhib	PNC inhibitor	HPGD inh	IMPase Li cell
CNC(=O)c1sc(-c2ccc(Cl)cc2)nc1C	-16	-3%	-3%	-90*	-10%	-23%[38.3 µM]
O=C(COC(=O)C1(c2ccccc2F)CCCC1)NCc1cccs1	.	.	.	.	.	14%
CN(C)S(=O)(=O)c1cccc(NC(=S)N(CCC#N)Cc2cccnc2)c1	.	.	.	.	.	1%
CCOC(=O)C1CCCN(Cc2ccccc2F)C1 (stereo not drawn)	3	-10%	-9%	-89*	-5%	-3%[38.3 µM]
O=C(c1ccc2ccccc2n1)N1CCN(c2ccccc2O)CC1	-3	-7%	-10%	-96*	-23%	2%[38.3 µM]
C[C@H](O)CON1C(=O)c2ccccc2C1=O	.	.	.	.	-3%	14%
CC(=O)Nc1ccc(Oc2ccc(-c3noc(C)n3)cc2)cc1	-1	2%	0%	2	7.9µM*	-12%[38.3 µM]
O=C(CN1C(=O)c2cccc3cccc(c23)C1=O)N1CCN(c2ccccn2)CC1	.	-1%	.	-104*	-2%	-4%
COc1cc(/C=N/n2c(C)n[nH]c2=S)ccc1OCc1ccc(F)cc1	.	0%	.	-30	2.8µM*	16%
Cc1c(C(=O)O)oc2ccc(S(=O)(=O)NC3CCCCCCC3)cc12	.	1%	.	-113*	-27%	-1%
COc1cccc(N(CC(=O)N/N=C(\C)c2cccs2)S(C)(=O)=O)c1	.	-6%	.	-23	-17%	0%
Nc1ccc(NC(=O)c2cccc(C(=O)Nc3ccc(N)cc3Cl)c2)c(Cl)c1	7	.	.	.	.	.
Cc1cc(C)c2cc(C#N)c(NCCCNC(=O)CCC(=O)O)nc2c1	-7	-6%	11%	-87*	?	-5%[38.3 µM]
CN1CCCc2cc3c(C(F)(F)F)cc(=O)oc3nc21	?	-13%	-21%	-19	?	10µM*
O=C(NCCSCc1c(F)cccc1Cl)c1ccco1	1	-2%	-4%	-15	5µM*	30%[38.3 µM]
COC(=O)C/C=C/[C@@H](C)[C@H](OC)c1c(Br)ccc2c1OCO2	.	.	.	.	-16%	17%
Cc1sc2ncnc(SCC(=O)NC(C)(C)C)c2c1C	.	.	.	.	.	2%
Fc1ccc(Nc2nc(Oc3ccc4c(c3)OCO4)nc(N3CCOCC3)n2)c(F)c1	5	2%	14%	-95*	-4%	0%[38.3 µM]
Cc1nc2cc3nc(C)sc3cc2s1	-2	-14%	-4%	25	13µM*	-11%[38.3 µM]
COCc1ccc(C(=O)NC(C)c2cnn(-c3ccccc3C)c2C)o1 (stereo not drawn)	.	.	.	.	.	6%
COC(=O)c1cccc(NS(=O)(=O)c2ccc(OC)c(OC)c2)c1C	4	1%	-1%	-84*	0%	37%[38.3 µM]
CC(C)(C)C(=O)Cn1c(=N)n(Cc2ccccc2)c2ccccc21	9	-9%	.	-119*	-1%	12%
CCN1C(=O)CC(N2CCN(c3ccc(C(=O)c4ccccc4)cc3)CC2)C1=O (stereo not drawn)	4	-6%	-5%	8	22µM*	-7%[38.3 µM]
Cc1noc(C)c1COC(=O)Cc1ccc(Br)cc1	.	.	.	.	.	5%
COc1ccc(/C=N/OC(=O)Nc2ccccc2)cc1[N+](=O)[O-]	.	0%	.	23	-4%	-3%
SMILES	IMPase cell inh	ALOX12 inhib	ALOX15B inhib	PNC inhibitor	HPGD inh	IMPase Li cell
Cc1cc(NS(=O)(=O)c2ccc(NC(=O)C(C(C)C)N3C(=O)c4ccccc4C3=O)cc2)nc(C)n1 (stereo not drawn)	2	5%	-6%	-88*	-11%	1%[38.3 µM]
CCn1c(N)c(C(=O)NCCCOC)sc1=S	-1	-8%	-30%	?	14µM*	-11%[38.3 µM]
CC(C)c1nc(SCC(=O)N2CCN(c3ccccc3)CC2)c2c(=O)n(C)c(=O)n(C)c2n1	-2	-3%	-14%	?	-7%	31%[38.3 µM]
c1ccc(OCc2nn3c(-c4cccnc4)nnc3s2)cc1	4	2%	-7%	11	?	-9%[38.3 µM]
Cc1nc2cnc(N3CCOCC3)nc2n(Cc2cccs2)c1=O	.	-4%	-9%	.	-14%	1%
CC(C)Cc1nnc(NC(=O)CSc2nc(-c3ccccc3)cc(=O)[nH]2)s1	.	.	.	.	.	3%
CCOC(=O)c1[nH]c2c(c1C)C(=O)CC(c1ccc(F)cc1)C2 (stereo not drawn)	3	1%	-5%	-95*	-4%	12%[38.3 µM]
CC(=O)Nc1cc(CN2CCCCC2)c(O)c2ncccc12	.	-9%[11.4 µM]	18%[11.4 µM]	.	-10%	2%
O=C(NCc1cn2ccsc2n1)c1cccc(C(F)(F)F)c1	-6	2%	23%	-14	-13%	22%[38.3 µM]
Cc1ccc(C(=O)NC(=S)Nc2ccc(NC(=O)c3cccs3)cc2)cc1[N+](=O)[O-]	.	-4%	.	?	-13%	6%
S=c1[nH]nc(-c2cccnc2)o1	-26	2%	4%	-2	-9%	-30%[38.3 µM]
O=C(COc1ncnc2c(Cl)cc(Cl)cc12)NC1CCCCCC1	9	3%	-9%	-29	?	22µM*
Cc1cc(C)n2cc(CSc3ncn[nH]3)nc2n1	.	.	.	.	.	-5%
O=C(CSc1ccc(-c2ccccc2)nn1)N1CCCCC1	.	.	.	.	.	0%
COc1ccc(C2=C(Nc3ccc(F)cc3)c3ccccc3C2=O)cc1	3	-10%	4%	-13	25µM*	10%[38.3 µM]
COc1cc(S(=O)(=O)N2CCN(Cc3ccc4c(c3)OCO4)CC2)c(C)cc1C	1	-6%	.	-119*	-11%	11%
Cc1ccc(C)c(CSc2nnc(-c3ccccn3)n2N)c1	13	-2%	4%	?	16µM*	24%[38.3 µM]
CC1=C(C#N)c2nc(N)c(C#N)c(C)c2/C1=C\c1ccc(C)cc1	5	-4%	25µM*	0	?	14%[38.3 µM]
CCCCCCCC[N+](CCCCCCCC)(CCCCCCCC)CCCCCCCC	.	?	32µM*	.	1%	23%
CCOc1ccc(OCC)c(NS(=O)(=O)c2ccc3c(c2)CCN3C(=O)C2CCC2)c1	-2	-2%	0%	-85*	-4%	25%[38.3 µM]
COCc1cc(C)nc2sc(C(=O)OC)c(N)c12	1	4%	5%	29	-11%	3%[38.3 µM]
COc1ccc(NS(=O)(=O)c2ccc(C)c(NC(=O)c3ccc(C)c(S(=O)(=O)N4CCOCC4)c3)c2)cc1	.	0%	.	?	-10%	-1%
